Test systems include NCI-H23 lung; NCI-H226 lung; NCI-H322M lung; HOP-62 NSCLC; NCI-H460 lung; HOP-92 NSCLC; NCI-H522 lung; A549/ATCC NSCLC; 786-0 renal; COLO 205 colon; DU-145 prostate; K-562 leukemia; MALME-3M melanoma; RXF 393 renal; SF-268 CNS; SF-295 CNS; SF-539 CNS; UACC-257 melanoma; MDA-MB-231 breast; M14 melanoma.
What all share (experiment): NCI-60 one-dose screen, 48 h (100 = growth as untreated, 0 = no growth, -100 = all killed)
Holding throughout (settings): 10 µM unless noted

About 83,000 compounds went through this panel and 20% of them were active in at least one assay; those are over-represented in the sample as a whole.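 Method: cells in 96-well plates; compound added at one concentration; 48 h incubation; percent growth measured; values under 10 scored active.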 Unmarked numbers belong to inactive results. Active and inactive are the calls of the source.

With `Nc1c(C(=O)Nc2ccccc2)sc2nc3c(cc12)CCCCCC3`, the growth with NCI-H23 lung is 22.5%; in the assay on NCI-H226 lung, 27%; with NCI-H322M lung it was 29.2%; with HOP-62 NSCLC, 15.5%; with NCI-H460 lung it was 4.61% (active); in the assay on HOP-92 NSCLC, 76.5%. In addition, the growth is -11.6% (active) in the assay with NCI-H522 lung; 15% with A549/ATCC NSCLC; 10.4% with 786-0 renal; -17% (active) in the assay on COLO 205 colon; 18.6% in the assay with DU-145 prostate; 7.92% (active) in the assay with K-562 leukemia. Moreover, the growth in the assay with MALME-3M melanoma was 31.3%; in the assay on RXF 393 renal, -38.7% (active); with SF-268 CNS it was 36.6%; with SF-295 CNS, -0.47% (active); in the assay with SF-539 CNS, -41.8% (active); in the assay with UACC-257 melanoma, 44.9%.

In the case of `CO/C(=C1/NC(=O)C(Cc2ccc(O)c(Br)c2)N(C)C(=O)C(C)NC(=O)CCC/C=C(\C)CCC(C)OC1=O)c1ccccc1` (stereo not given), the growth in the assay with NCI-H23 lung is 25.1%; with NCI-H226 lung, -33.9% (active); in the assay on NCI-H322M lung it was -34.3% (active); with HOP-62 NSCLC it was -19.7% (active); in the assay with NCI-H460 lung it was -22.1% (active); in the assay on HOP-92 NSCLC, -53.9% (active). For the same compound, the growth in the assay with NCI-H522 lung is -61.1% (active); with A549/ATCC NSCLC, -49.5% (active); in the assay with 786-0 renal, -35.6% (active); in the assay on COLO 205 colon it was 7.23% (active); with DU-145 prostate, -17.3% (active); with K-562 leukemia, 6.13% (active). Further, the growth in the assay with MDA-MB-231 breast was -31.3% (active); in the assay on RXF 393 renal, -79.5% (active); with SF-268 CNS, -43.6% (active); in the assay on SF-295 CNS it was -65.3% (active); in the assay on SF-539 CNS it was -52.3% (active); in the assay on UACC-257 melanoma, -54% (active).

Regarding `N#Cc1c(N)nc2c(nnn2-c2cccc(Br)c2)c1N`, the growth with NCI-H23 lung is 89.5%; in the assay on NCI-H226 lung it was 95.7%; with NCI-H322M lung it was 97.6%; in the assay on HOP-62 NSCLC, 94.8%; with NCI-H460 lung it was 97.1%; in the assay on HOP-92 NSCLC it was 82.2%. Further, the growth with NCI-H522 lung is 86%; in the assay on A549/ATCC NSCLC, 92.6%; in the assay on 786-0 renal, 105%; in the assay with COLO 205 colon, 105%; in the assay with DU-145 prostate it was 109%; in the assay on MALME-3M melanoma, 115%. Besides, the growth was 89% in the assay with MDA-MB-231 breast; 111% with RXF 393 renal; 97.1% in the assay on SF-268 CNS; 107% with SF-295 CNS; 105% with SF-539 CNS; 106% in the assay on UACC-257 melanoma.

For `C[C@]12CCC(=O)C[C@H]1CC[C@@H]1[C@@H]2CC[C@@]2(C)[C@H]1CC[C@]2(O)C(=O)CO`, the growth with NCI-H23 lung is 107%; in the assay with NCI-H226 lung it was 94.2%; with NCI-H322M lung, 103%; in the assay with HOP-62 NSCLC, 105%; in the assay with NCI-H460 lung, 107%; in the assay on HOP-92 NSCLC, 93.2%. Moreover, the growth with NCI-H522 lung was 89.4%; in the assay with A549/ATCC NSCLC it was 122%; in the assay with 786-0 renal, 105%; in the assay with COLO 205 colon, 100%; with DU-145 prostate, 108%; in the assay on K-562 leukemia, 114%. Moreover, the growth is 99.6% in the assay with MDA-MB-231 breast; 108% with RXF 393 renal; 96% with SF-268 CNS; 113% with SF-295 CNS; 103% in the assay on SF-539 CNS; 129% in the assay on UACC-257 melanoma.

With `Nc1c(-c2nc3ccc(Br)cc3c(=O)[nH]2)nnn1-c1ccccc1`, the growth is 82.6% in the assay with NCI-H23 lung; 107% in the assay with NCI-H226 lung; 71.5% with NCI-H322M lung; 87% in the assay with HOP-62 NSCLC; 43.5% in the assay with NCI-H460 lung; 94.7% with HOP-92 NSCLC. For the same compound, the growth with NCI-H522 lung was 73.9%; with A549/ATCC NSCLC, 74.8%; with 786-0 renal it was 87.6%; with COLO 205 colon it was 102%; in the assay on DU-145 prostate, 62.3%; in the assay with MALME-3M melanoma, 86.8%. For the same compound, the growth in the assay on MDA-MB-231 breast was 82.2%; with RXF 393 renal, 103%; with SF-268 CNS it was 60%; in the assay on SF-295 CNS, 68%; with SF-539 CNS it was 90.9%; with UACC-257 melanoma, 95.9%.

For `Cc1ccc(-n2nnc(C3=NCCc4c3[nH]c3ccc(Cl)cc43)c2C)cc1`, the growth in the assay on NCI-H23 lung was 80.6%; with NCI-H226 lung it was 76.2%; in the assay with NCI-H322M lung, 85%; with HOP-62 NSCLC it was 72.2%; in the assay on NCI-H460 lung, 72.5%; with HOP-92 NSCLC, 76.4%. Moreover, the growth was 30.9% with NCI-H522 lung; 41.3% in the assay on A549/ATCC NSCLC; 78.2% with 786-0 renal; 101% with COLO 205 colon; 87.3% with DU-145 prostate; 98.3% in the assay with MALME-3M melanoma. For the same compound, the growth with MDA-MB-231 breast was 80.4%; in the assay with RXF 393 renal, 102%; in the assay with SF-268 CNS it was 80.6%; in the assay with SF-295 CNS, 70.6%; with SF-539 CNS, 92.9%; in the assay on UACC-257 melanoma, 57.9%.

For `N#Cc1c(N)n2c(nc1=Nc1ccc(Cl)cc1)sc1cc(Cl)ccc12`, the growth is 66.6% in the assay with NCI-H23 lung; 36.7% in the assay with NCI-H226 lung; 91% with NCI-H322M lung; 96.9% in the assay on HOP-62 NSCLC; 95.1% with NCI-H460 lung; 76.6% in the assay on HOP-92 NSCLC. Also, the growth is 93% in the assay on NCI-H522 lung; 75.4% in the assay on A549/ATCC NSCLC; 51.4% in the assay on 786-0 renal; 97.7% with DU-145 prostate; 92.1% in the assay on K-562 leukemia; 85.4% in the assay on MALME-3M melanoma. Also, the growth was 67.1% in the assay with MDA-MB-231 breast; 65.1% in the assay on RXF 393 renal; 56.4% in the assay with SF-268 CNS; -2.32% (active) with SF-295 CNS; 103% with SF-539 CNS; 54.4% in the assay with UACC-257 melanoma. Moreover, the growth in the assay on M14 melanoma is 62.2%.

With `N#Cc1c(NC(=O)c2ccc(Br)cc2)sc2c1CCCC2`, the growth with NCI-H23 lung is 65%; in the assay with NCI-H226 lung, 44.2%; in the assay with NCI-H322M lung it was 52.1%; in the assay on HOP-62 NSCLC, 46.4%; in the assay with NCI-H460 lung, 14.3%; in the assay on HOP-92 NSCLC, 81.5%. The growth was 22.6% in the assay with NCI-H522 lung; 53.6% in the assay with A549/ATCC NSCLC; 46.1% in the assay with 786-0 renal; 33.3% in the assay with DU-145 prostate; 15.9% with K-562 leukemia; 49.2% in the assay on MALME-3M melanoma. The growth was 44.9% in the assay on MDA-MB-231 breast; 13.7% in the assay on RXF 393 renal; 61.7% in the assay with SF-268 CNS; 21.7% in the assay on SF-295 CNS; 10.5% in the assay on SF-539 CNS; 66.1% in the assay on UACC-257 melanoma. Also, the growth in the assay on M14 melanoma was 17.3%.

Regarding `COc1ccc2c(c1)/C(=C\c1sc(=S)[nH]c1O)C(C(=O)O)=N2`, the growth was 99.1% in the assay with NCI-H23 lung; 99.3% with NCI-H226 lung; 102% in the assay on NCI-H322M lung; 116% in the assay on HOP-62 NSCLC; 108% with NCI-H460 lung; 91.6% in the assay with HOP-92 NSCLC. Moreover, the growth in the assay with NCI-H522 lung is 87.6%; with A549/ATCC NSCLC it was 99.8%; in the assay on 786-0 renal, 102%; in the assay with DU-145 prostate it was 99.2%; in the assay on K-562 leukemia it was 92.6%; in the assay with MALME-3M melanoma it was 94.7%. In addition, the growth is 94.8% in the assay with MDA-MB-231 breast; 95.2% with RXF 393 renal; 92.3% with SF-268 CNS; 103% in the assay with SF-295 CNS; 99.4% in the assay on SF-539 CNS; 96.7% in the assay with UACC-257 melanoma. Besides, in the assay on M14 melanoma, the growth was 97%.

(Values after PubChem BioAssay (NCI).)
